# Source: the supplement of paper PMC11634586
# System: NCI-H1688
# Assay: inhibition of cell viability relative to untreated control (fraction); higher = stronger growth inhibition, active = 0.5 or more
# Conditions: 30 µM; 24 h
# Outline: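 NCI-H1688 small cell lung cancer cells were seeded at 3 × 10^3 cells/well in 96-well plates and treated 24 h later with a natural compound library (TargetMol) at 30 µM for 24 h, at 37°C with 5% CO2. Viability was read in triplicate with Cell Counting Kit-8 as absorbance at 450 nm. Inhibition of cell viability is expressed as a fraction, derived from viability normalised to the untreated control.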
row,Structure (SMILES),inhibition of cell viability
1,CC[C@H]1OC(=O)C[C@@H](O)[C@H](C)[C@@H](O[C@@H]2O[C@H](C)[C@@H](O[C@H]3C[C@@](C)(O)[C@@H](O)[C@H](C)O3)[C@H](N(C)C)[C@H]2O)[C@@H](CC=O)C[C@@H](C)C(=O)/C=C/C(C)=C/[C@@H]1CO[C@@H]1O[C@H](C)[C@@H](O)[C@@H](OC)[C@H]1OC [Tylosin],0.0387 (inactive)
2,CC[C@H]1OC(=O)[C@H](C)[C@@H](O[C@H]2C[C@@](C)(OC)[C@@H](O)[C@H](C)O2)[C@H](C)[C@@H](O[C@@H]2O[C@H](C)C[C@H](N(C)C)[C@H]2O)[C@](C)(O)C[C@@H](C)CN(C)[C@H](C)[C@@H](O)[C@]1(C)O [Azithromycin dihydrate],0.037 (inactive)
3,O=c1cc(-c2ccccc2)oc2ccccc12 [Flavone],0.149 (inactive)
4,O=C(/C=C/c1ccc(O)c(O)c1)O[C@@H]1C[C@](O)(C(=O)O)C[C@@H](O)[C@H]1O [Chlorogenic Acid],0.162 (inactive)
5,C[C@]12C[C@H](O)[C@H]3[C@@H](CCC4=CC(=O)CC[C@@]43C)[C@@H]1CC[C@@H]2C(=O)CO [Corticosterone],0.0335 (inactive)
6,CC(=O)C1=C(O)C=C2Oc3c(C(C)=O)c(O)c(C)c(O)c3C2(C)C1=O (stereo in doubt) [Usnic Acid],0.273 (inactive)
7,C=C[C@](C)(O)CC[C@@H]1[C@@]2(C)CCCC(C)(C)[C@@H]2CC[C@@]1(C)O [Sclareol],0.318 (inactive)
8,CC(=O)OC/C=C(C)/C=C/C=C(C)/C=C/C1=C(C)CCCC1(C)C [Retinyl acetate],-0.265 (inactive)
9,CO[C@H]1C[C@@H]2CC[C@@H](C)[C@@](O)(O2)C(=O)C(=O)N2CCCC[C@H]2C(=O)O[C@H]([C@H](C)C[C@@H]2CC[C@@H](O)[C@H](OC)C2)CC(=O)[C@H](C)/C=C(\C)[C@@H](O)[C@@H](OC)C(=O)[C@H](C)C[C@H](C)/C=C/C=C/C=C/1C [Rapamycin (Sirolimus)],0.76 (active)
10,OC[C@@H](O)[C@@H](O[C@H]1O[C@H](CO)[C@@H](O)[C@H](O)[C@H]1O)[C@H](O)[C@@H](O)CO [Maltitol],0.0233 (inactive)
11,NC(=O)NC1NC(=O)NC1=O (stereo not given) [Allantoin],0.00777 (inactive)
12,CC(=O)OC(C)C(C)C(=O)OCC12C3CC(C)(C)[C@H](O[C@@H]1C[C@]1(C)C3=CCC3C4(C)CCC(O[C@@H]5O[C@H](C(=O)O)[C@@H](O[C@H]6O[C@H](CO)[C@@H](O)[C@H](O)[C@H]6O)[C@H](O)[C@H]5O[C@@H]5OC[C@@H](O)[C@H](O)[C@H]5O)[C@](C)(CO)C4CCC31C)C2O (stereo not given in full) [Sodium Aescinate],0.524 (active)
13,O=c1c(O)c(-c2ccccc2)oc2ccccc12 [3-Hydroxyflavone],0.587 (active)
14,C=C[C@H]1[C@H](O[C@@H]2O[C@H](CO)[C@@H](O)[C@H](O)[C@H]2O)OC=C2C(=O)OCC[C@]21O [Swertiamarin],-0.0605 (inactive)
15,O=C(/C=C/c1ccc(O)cc1)c1ccc(O)cc1O [Isoliquiritigenin],0.485 (inactive)
16,CC[C@H](C)[C@H](N)C1=N[C@H](C(=O)N[C@@H](CC(C)C)C(=O)N[C@H](CCC(=O)O)C(=O)N[C@H](C(=O)N[C@H]2CCCCNC(=O)[C@H](CC(N)=O)NC(=O)[C@@H](CC(=O)O)NC(=O)[C@H](Cc3cnc[nH]3)NC(=O)[C@@H](Cc3ccccc3)NC(=O)[C@H]([C@@H](C)CC)NC(=O)[C@@H](CCCN)NC2=O)[C@@H](C)CC)CS1 [Bacitracin],-0.0913 (inactive)
17,O=C1O[C@H]([C@@H](O)CO)C(O)=C1O [L(+)-Ascorbic acid],0.195 (inactive)
18,CCCCCCCCCCCCCCCCCCCCCCO [Behenic alcohol],-0.0686 (inactive)
19,COc1ccc2cc1Oc1ccc(cc1)C[C@H]1c3cc(c(OC)cc3CCN1C)Oc1c(OC)c(OC)cc3c1[C@H](C2)N(C)CC3 [Tetrandrine],1.01 (active)
20,CC1(C)CCCC2(C)OC(=O)C=C12 (stereo not given) [Dihydroactinidiolide],0.194 (inactive)
21,COc1ccc([C@@H]2CC(=O)c3c(O)cc(O)cc3O2)cc1O [Hesperetin],-0.0748 (inactive)
22,C=CCS[S+]([O-])CC=C (stereo not given) [Allicin],-0.267 (inactive)
23,C=C1CC[C@H](O)C/C1=C/C=C1\CCC[C@]2(C)[C@@H]([C@H](C)/C=C/[C@H](C)C(C)C)CC[C@@H]12 [Vitamin D2],-0.0632 (inactive)
24,CC(=O)OCC(=O)[C@@]1(O)CC[C@H]2[C@@H]3CCC4=CC(=O)CC[C@]4(C)[C@H]3C(=O)C[C@@]21C [Cortisone acetate],-0.148 (inactive)
25,C=C1CC[C@H]2C(=C)CC[C@H]3C(=C)C(=O)O[C@@H]3[C@@H]12 [Dehydrocostus Lactone],0.992 (active)
26,CC1(C)[C@@H](O[C@H]2O[C@H](C(=O)O)[C@@H](O)[C@H](O)[C@H]2O[C@@H]2O[C@H](C(=O)O)[C@@H](O)[C@H](O)[C@H]2O)CC[C@]2(C)[C@H]3C(=O)C=C4[C@@H]5C[C@@](C)(C(=O)O)CC[C@]5(C)CC[C@@]4(C)[C@]3(C)CC[C@@H]12 [Monoammonium glycyrrhizinate],0.346 (inactive)
27,C[C@H]1[C@H](OC(=O)CCC(=O)O)O[C@@H]2O[C@@]3(C)CC[C@H]4[C@H](C)CC[C@@H]1[C@@]24OO3 [Artesunate],0.726 (active)
28,OC[C@H]1O[C@@H](O[C@@H]2[C@@H](CO)OC(O)(CO)[C@H]2O)[C@H](O)[C@@H](O)[C@H]1O (mixture of isomers) [Lactulose],0.135 (inactive)
29,Cn1c(=O)c2c(ncn2C)n(C)c1=O [Caffeine],0.0548 (inactive)
30,COc1cc(C[C@H]2C(=O)OC[C@@H]2Cc2ccc(OC)c(OC)c2)ccc1O [Arctigenin],0.431 (inactive)
